In PubChem BioAssay (NCATS):
Results filed as inconclusive are left out. The source made the active and inactive calls. Calls follow the shape of the dose curve; as a rule, active = well fitted inhibition curve with a large enough effect; inconclusive = small, poorly fitted or top-dose-only effect; inactive = flat fitted curve, though single readings scatter.

target: Calcium and integrin-binding protein 1 (Homo sapiens) (UniProt Q99828); experiment: Primary qHTS for Identification of Calcium Integrin Binding Protein 1 (CIB1) Competitor (AID 1508620); conditions: CIB1-GST / FITC-alphaIIb peptide fluorescence polarization; series mostly up to 114 µM;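 also: GST tagged CIB1 binding a fluorescein labelled alphaIIb integrin peptide tracer; top concentration of the series differs between compounds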
Sequence (Q99828 whole entry, looked up): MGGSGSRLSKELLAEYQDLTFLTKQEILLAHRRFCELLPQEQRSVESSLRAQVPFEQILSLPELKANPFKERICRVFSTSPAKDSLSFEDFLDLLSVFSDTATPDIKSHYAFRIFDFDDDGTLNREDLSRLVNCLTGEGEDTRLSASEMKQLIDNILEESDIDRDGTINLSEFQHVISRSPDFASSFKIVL
Outline: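 Fluorescence polarization competition: CIB1-GST (1 uM final) preincubated with compound 15 min at room temperature, then FITC-labeled alphaIIb peptide (100 nM final) added for another 15 min. Polarization read at Ex 480/Em 540.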

Row | Structure (SMILES) | outcome
1 | N#Cc1ccc(NC(=O)Nc2nnc(-c3ccncc3)s2)cc1C(F)(F)F | inactive
2 | N#Cc1c(-c2ccc([N+](=O)[O-])o2)no[n+]1[O-] | inactive
3 | CCOc1ccc(CCNC(=O)c2cc3ccccc3n2Cc2cccc(C)n2)cc1OCC | inactive
4 | CCOc1ccc(CCNC(=O)c2ccc(C(=O)c3ccccc3)cc2)cc1OCC | inactive
5 | CCOc1ccc(CCNC(=O)c2ccc(Oc3ccccc3)cc2)cc1OCC | inactive
6 | COc1cccc(CNc2ccc(C(=O)Nc3nccs3)cc2)c1O | inactive
7 | COc1cccc(CNc2ccc(S(=O)(=O)Nc3nc(C)c(C)s3)cc2)c1O | inactive
8 | COC(=O)c1nc(-c2cccc3ccccc23)oc1OC | inactive
9 | Cc1cc(C)c(OP(=O)(OCc2c(-c3ccccc3)no[n+]2[O-])Oc2c(C)cc(C)cc2C)c(C)c1 | inactive
10 | CCc1nn2c(=O)c(F)c(N3CCNCC3)nc2s1 | inactive
11 | CCOc1ccc(CCNC(=O)c2cc3cnccc3n2Cc2cccc(C)n2)cc1OCC | inactive
12 | CCOc1ccc(CCNC(=O)c2cc3ncccc3n2Cc2cccc(C)n2)cc1OCC | inactive
13 | Cc1ccc2nc(NC3=NC(c4[nH]ncc4Cl)C4=C(CCCC4=O)N3)oc2c1 (stereo unspecified) | inactive
14 | Cc1nn2c(=O)cc(N3CCNCC3)nc2s1 | inactive
15 | O=C(Nc1ncc(Cc2ccc(C(F)(F)F)cc2)s1)c1cnc(-c2ccccc2)o1 | inactive
16 | Cc1cccc(C)c1OP(=O)(OCc1c(-c2ccccc2)no[n+]1[O-])Oc1c(C)cccc1C | inactive
17 | CCOc1ccc(CCNC(=O)c2cc3cnccc3n2Cc2cccc(C)c2)cc1OCC | inactive
18 | O=S(=O)(Nc1cccc2ccncc12)c1ccc(NCc2cccc(Cl)c2O)cc1 | inactive
19 | CC(=O)Nc1ncc(S(=O)(=O)N2CCOCC2)s1 | inactive
20 | O=C1CCCC2=C1C(c1[nH]ncc1Cl)N=C(Nc1nc3ccc(F)cc3o1)N2 (stereo unspecified) | inactive
21 | Cn1cc(Cl)c(C2N=C(Nc3nc4ccccc4o3)NC3=C2C(=O)CCC3)n1 (stereo unspecified) | inactive
